# TbREL1 inh = TbREL1 inhibition, primary screen | P86926 | TbREL1 RNA ligation, FRET fluorescence | AID 1117264 | inhibition, % at 9.66 µM | 89,000 tested, 0.49% active;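 active means inhibition above the mean inhibition across all screened compounds plus 3 SD, cut at about 11% in these data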;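 further: 0% = plate median of test wells and 100% = NSC42067 control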
# Target sequence (P86926 whole entry, looked up): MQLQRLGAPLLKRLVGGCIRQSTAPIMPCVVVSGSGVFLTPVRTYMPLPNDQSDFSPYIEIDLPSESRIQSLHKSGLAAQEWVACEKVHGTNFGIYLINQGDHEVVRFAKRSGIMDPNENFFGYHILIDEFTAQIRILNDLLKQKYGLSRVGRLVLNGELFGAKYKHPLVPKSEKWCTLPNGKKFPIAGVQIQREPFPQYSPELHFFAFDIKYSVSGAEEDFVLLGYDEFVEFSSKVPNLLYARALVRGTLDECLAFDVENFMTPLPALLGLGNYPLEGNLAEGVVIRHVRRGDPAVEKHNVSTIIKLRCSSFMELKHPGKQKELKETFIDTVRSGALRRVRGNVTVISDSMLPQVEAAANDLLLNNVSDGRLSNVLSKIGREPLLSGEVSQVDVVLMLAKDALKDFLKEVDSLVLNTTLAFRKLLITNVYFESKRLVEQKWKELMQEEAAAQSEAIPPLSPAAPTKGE
# TbREL1 conf = TbREL1 inhibition, confirmation; shares compounds with TbREL1 inh; TbREL1 RNA ligation, FRET fluorescence; inhibition, % at 9.66 µM; 390 tested, 37% active;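 active means mean inhibition across replicates above a set limit taken from the earlier primary screen, cut at about 11% in these data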;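 further: 0% = REL1 with substrate and DMSO and 100% = REL1 plus control inhibitor NSC42067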
# Active calls of the source: *. The full list was thinned out, with hits kept by preference.
SMILES,TbREL1 inh,others
CCOC(=O)c1csc(NC(=O)C2CCCN(S(=O)(=O)c3cccs3)C2)n1 (stereo not given),0,
CCN1CCCCC(NC(=O)c2ccc(F)cc2)C1=O (stereo not given),5,
CC(=O)c1cc(-c2ccc(Cl)c(Cl)c2)c(=O)n2c1CCC2,4,
CCN(CC)C(=O)CN1C(=O)C2CCCCN2C(=O)c2ccccc21 (stereo not given),5,
CCOC(=O)c1ccc(NC(=O)CSc2nnc(SCc3cccc4ccccc34)s2)cc1,1,
CN(C)CCNC(=O)/C=C/c1cn(-c2ccccc2)nc1-c1cc2ccccc2oc1=O,12*,TbREL1 conf=4
CCCCNC(=O)C1CCCN1C(=O)Nc1ccc2c(c1)OCO2 (stereo not given),0,
O=C(c1cc([N+](=O)[O-])cc([N+](=O)[O-])c1)N1CCN(Cc2ccc3c(c2)OCO3)CC1,-2,
COc1ccccc1-c1ccc2c(c1)C(C)(Cc1cc(Cl)ccc1C(F)(F)F)C(=O)N2 (stereo not given),17*,TbREL1 conf=7
O=C(OCCOc1ccc(Br)cc1)c1cnccn1,-2,
O=c1c2cc3ccccc3nc2ncn1CCc1ccc(Cl)cc1,2,
Cn1c(Cc2cccs2)nnc1SCC(=O)Nc1ccc2c(c1)OCCO2,1,
Cc1ccc(CNC(=O)O[C@H]2CC[C@@]34CCCN3C(=O)CCC[C@H]4[C@H]2C)cc1,-5,
NC(=O)c1ccc(NC(=O)COc2ccc(-n3cnnn3)cc2)cc1,1,
O=C(Cc1ccccc1)NC1CCCc2c1cnn2-c1ccc(F)cc1F (stereo not given),11*,TbREL1 conf=2
COc1ccc(-c2cnc(N)n2CC2CCCO2)cc1 (stereo not given),0,
COc1ccc(CCNC(=O)c2cc3ccccn3n2)cc1,1,
Oc1ccc(CNc2ccccc2F)c2cccnc12,1,
O=C(NCCc1nc2ccccc2n1C/C=C/c1ccccc1)C1CCCCC1,-1,
COc1ccc(CN(C)CC(O)COC(c2ccc(OC)cc2)c2ccc(OC)cc2)cc1 (stereo not given),13*,TbREL1 conf=8
O=C1CCC[C@H]2Cc3nc4cccc(Cl)c4cc3C[C@]23CCCN13,1,
Cc1ccccc1NC(=O)c1cccc2c1-c1ccccc1C2=O,-3,
CCN=C1NC(c2ccccc2C(F)(F)F)C(C(=O)OC)=C(C)N1C (stereo not given),-3,
CC1(C)CC(NC(=O)c2ccc(-c3ccc([N+](=O)[O-])cc3)o2)CC(C)(C)N1,12*,TbREL1 conf=4
CCSc1nnc(NC(=O)CSC2=NN3CCCC(=O)N=C3S2)s1,15*,TbREL1 conf=1
SMILES,TbREL1 inh,others
OCCNCCOCCOc1ccccc1-c1ccccc1,3,
Nc1ccc(-c2nc3ccc([N+](=O)[O-])cc3[nH]2)cc1,3,
COc1ccc(S(=O)(=O)N(C)C[C@@H]2Oc3c(NC(=O)Nc4ccccc4)cccc3C(=O)N([C@@H](C)CO)C[C@H]2C)cc1,-6,
COc1ccc(-c2nnc(SCC(=O)NN=C(C)c3cccc4ccccc34)n2-c2ccc(C)cc2)cc1,1,
CC(C)(C)c1ccc(C(=O)Nc2ccc(Cl)cc2)cc1,2,
O=C(C1CCN(CCCc2ccccc2)CC1)N1CCCCC1,12*,TbREL1 conf=2
COc1cccc(C(=O)N2CCn3c2nc2ccccc23)c1,12*,TbREL1 conf=7
Nc1nnc(SCC(=O)c2ccc3ccccc3c2)s1,-2,
CCOC(=O)[C@@]12CCC3=C1N(CCC3)C(=O)[C@H](CC(=O)NCc1ccccc1)C2,-5,
COc1ccc(/C=N\NC(=O)CN2CCN(Cc3ccccc3)CC2)cc1OCc1ccccc1,-4,
Oc1ccc(-c2ccccc2F)c2cccnc12,-4,
Nc1nnc(SCCN2C(=O)c3ccccc3C2=O)s1,11*,TbREL1 conf=3
COC(=O)C1=C(C)N(Cc2ccccc2)C(=S)N[C@H]1c1cccc(C(F)(F)F)c1,-6,
O=C1/C(=C\c2ccco2)SC(=S)N1C1CCS(=O)(=O)C1 (stereo not given),19*,TbREL1 conf=1
O=C(O)CCCc1nc2ccccc2s1,0,
CSCCC(NC(=O)COc1ccccc1)C(=O)N1CCN(c2ccccc2O)CC1 (stereo not given),42*,TbREL1 conf=3
CSc1ccccc1NC(=O)CN(C)CC(=O)Nc1ccccc1F,12*,TbREL1 conf=3
COc1cccc(N2CCN(CC(=O)N(C)Cc3ccccc3Cl)CC2)c1,-3,
Cc1c(P(=S)(c2ccccc2)c2ccccc2)[n+]2ccccc2n1C/C=C/c1ccccc1,14*,TbREL1 conf=22*
COC(=O)CCN(Cc1cccc(OC)c1OC)S(=O)(=O)c1ccccc1Br,-3,
CCOc1ccc(-n2c(SCC(=O)c3ccccc3Cl)nnc2-c2ccncc2)cc1,5,
CCOC(=O)Cc1nnc(NC(=O)COc2ccc(C)cc2)s1,0,
CC(C)OC(=O)C1=CNCC(C)(C)c2c1[nH]c1cc(F)ccc21,-7,
Nc1ccc(-c2nc3ccc(-c4nc5ccccc5o4)cc3[nH]2)cc1,3,
COc1ccc(C(=O)NCCS(=O)(=O)NCCc2ccccc2)cc1,2,
SMILES,TbREL1 inh,others
CC(C)(C)OC(=O)N1CCC(N[C@@H](Cc2c[nH]c3ccccc23)C(=O)NCCc2c[nH]c3ccccc23)(C(=O)NC2CCCCC2)CC1,3,
c1ccc(-c2ccc(C3=Nn4c(nnc4-c4ccccc4)SC3)cc2)cc1,0,
CCOC(=O)C1CCN(C(=O)C(Cc2ccc3c(c2)OCO3)NC(C)=O)CC1 (stereo not given),1,
CCN1CCN(CCOCCOc2ccccc2)CC1,4,
[S-]c1nnc(-c2ccc(Br)cc2)n1-c1ccccc1.[Zn+2],23*,TbREL1 conf=17*
COc1ccc(CNC(=O)CN(C)Cc2ccc(SC)cc2)cc1,-1,
Brc1ccc(COc2cccc3cccnc23)cc1,4,
COc1ccc(C(=O)N2CCn3c2nc2ccccc23)cc1,0,
CCC[C@H]1[C@@H](OC(=O)Oc2ccc([N+](=O)[O-])cc2)CC[C@@]23CCCN2C(=O)CCC[C@@H]13,-2,
C#CCOCCOCCOCCNc1nc(N2CCN(C(=O)[C@H]([C@@H](C)CC)n3cc([C@@H](N)CC(C)C)nn3)CC2)nc(N2CCN(C(=O)[C@H]([C@@H](C)CC)n3cc([C@@H](N)CC(C)C)nn3)CC2)n1,11*,TbREL1 conf=9
COc1ccc2c(c1)CCCN2C(=O)C1CCCN(S(=O)(=O)c2ccc(C)c(C)c2)C1 (stereo not given),0,
Cc1ccc(-c2cc(-c3nnc(SCC(=O)NC4CCCCC4)n3N)[nH]n2)cc1,2,
CCCCCCCCN1C(=O)[C@@H](CC(=O)N2CCC(c3ccccc3)CC2)C[C@@]2(C(=O)OC)C1=C[C@H](C(C)C)O[C@@H]2C1CC1,9,
Cc1cc(C(=O)N/N=C/c2ccc(O)c(O)c2O)c(C)n1-c1ccccc1,1,
CCCCC(=O)N1CCN(C(=O)c2ccc3nc(C)n(C4CCCC4)c3c2)CC1,-1,
O=C(CSc1nc2ccccc2nc1N1CCCCC1)NCc1ccc(Cl)cc1Cl,3,
COc1ccc(CNC(=O)O[C@H]2CC[C@@]34CCCN3C(=O)CCC[C@H]4C2)cc1,-2,
COC(=O)C1=C(C)N(Cc2cccc(C(F)(F)F)c2)C(=NCc2ccc(OC)cc2)NC1c1ccc(F)cc1 (stereo not given),12*,TbREL1 conf=14*
CSc1nnc(SCC(=O)N(C)c2c(N)n(Cc3ccccc3)c(=O)[nH]c2=O)s1,7,
O=C1CCC[C@H]2C[C@H](NCc3cccc(I)c3)CC[C@]23CCCN13,3,
CSc1ccc(-c2cnc(N3CCC(C(N)=O)CC3)s2)cc1,3,
Cc1ccc(N2C(=O)/C(=C\c3ccco3)SC2=S)cc1,2,
Cc1nc2c(C(=O)N3CCCC3)cnn2c(C)c1Cc1c(F)cccc1Cl,7,

# Assay outcomes (PubChem)
